Measurements taken from PubChem BioAssay (NCI).
The panel holds about 83,000 compounds, 20% with a hit somewhere; the sample as a whole holds those more often.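 96-well plates, one dose, 48 hours. Percent growth reported; active if below 10.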 Active and inactive are the calls of the source.

Key:
Test in all cases: NCI-60 one-dose screen, 48 h (100 = growth as untreated, 0 = no growth, -100 = all killed)
Settings in all cases: 10 µM unless noted
[1] = test system: NCI-H23 lung
[2] = test system: NCI-H226 lung
[3] = test system: NCI-H322M lung
[4] = test system: HOP-62 NSCLC
[5] = test system: NCI-H460 lung
[6] = test system: HOP-92 NSCLC
[7] = test system: A549/ATCC NSCLC
[8] = test system: 786-0 renal
[9] = test system: COLO 205 colon
[10] = test system: DU-145 prostate
[11] = test system: K-562 leukemia
[12] = test system: MALME-3M melanoma
[13] = test system: MDA-MB-231 breast
[14] = test system: RXF 393 renal
[15] = test system: SF-268 CNS
[16] = test system: SF-295 CNS
[17] = test system: SF-539 CNS
[18] = test system: UACC-257 melanoma
[19] = test system: M14 melanoma

Measured: growth

COc1cnc2c(c1)C(=O)c1c-2n(CCCNC2=NCCS2)c(=O)c2cc(F)ccc12
inactive: [3] 46.6% | [4] 11.2% | [6] 50.9% | [9] 22.1% | [10] 14.9% | [12] 27.8% | [13] 51% | [14] 35.1% | [15] 23.2% | [18] 21.8%
active: [1] 6.62% | [2] 3.93% | [5] -43.8% | [7] 9.29% | [8] -90.5% | [11] -34.4% | [16] -5.74% | [17] -13.2% | [19] 5.96%

COc1cnc2c(c1)C(=O)c1c-2n(CCCN2CCNCC2)c(=O)c2cc(F)ccc12
active: [1] -3.16% | [2] -57.6% | [4] -8.55% | [5] -58.4% | [6] -7.94% | [7] -70.4% | [8] -94.3% | [9] -10.5% | [10] -0.602% | [11] -65.9% | [12] -60.7% | [13] 9.36% | [14] -36% | [15] 6.43% | [16] 0.838% | [17] -64.2% | [19] -56.7%
inactive: [3] 13.7% | [18] 10.8%

Clc1ccc(C2=NN(c3ccc(Cl)cc3)C(c3cccc(Nc4ccnc5cc(Cl)ccc45)c3)C2)cc1 (stereo not given)
inactive: [1] 85.2% | [2] 88% | [3] 87.7% | [4] 69.4% | [5] 93.1% | [6] 88% | [7] 70.9% | [8] 85.3% | [9] 72.8% | [10] 96.2% | [11] 75.1% | [12] 87.1% | [13] 84.5% | [14] 82.5% | [15] 84.3% | [16] 88.6% | [17] 96.5% | [18] 76.8% | [19] 84.8%

C[C@@H]1CN(c2nc3c(cc2F)c(=O)c(C(=O)O)cn3C(C)(C)C)C[C@H](C)N1
active: [14] -17.3%
inactive: [1] 95.2% | [2] 91% | [3] 93.7% | [4] 98.5% | [5] 107% | [6] 71.6% | [7] 99.9% | [8] 112% | [9] 110% | [10] 114% | [11] 90.8% | [12] 91.3% | [13] 88.4% | [15] 114% | [16] 96.5% | [17] 107% | [18] 91.2% | [19] 98.8%

ICCC(c1ccccc1)(c1ccccc1)c1ccccc1
active: [9] -61.5% | [11] -9.2% | [12] -43.4% | [18] -62.8% | [19] -76.2%
inactive: [1] 65.6% | [2] 89.8% | [3] 86.4% | [4] 55.8% | [5] 69.5% | [6] 40.6% | [7] 59.8% | [8] 43.8% | [10] 79.1% | [13] 41.7% | [14] 28.4% | [15] 62.7% | [16] 51.3% | [17] 10.6%

COc1cc(/C=C/C(=O)c2c(C)n([O-])c3ccccc3[n+]2=O)cc(OC)c1OC
active: [6] -0.517%
inactive: [1] 54.9% | [2] 86.5% | [3] 49% | [4] 105% | [5] 20.6% | [7] 51.4% | [8] 65.9% | [9] 55.9% | [10] 32.6% | [11] 21.8% | [12] 66.2% | [13] 78.9% | [14] 53.9% | [15] 43.6% | [16] 46.8% | [17] 75.5% | [18] 54.4% | [19] 60.2%

O=C(/C=C/c1ccc(C(F)(F)F)cc1)c1ccc(Nc2nc(NCCO)nc(NCCO)n2)cc1
inactive: [1] 84.3% | [2] 75.3% | [3] 74.8% | [4] 22.3% | [5] 82.8% | [6] 99.3% | [7] 34.9% | [8] 30.4% | [9] 37.3% | [10] 52.9% | [11] 11.7% | [12] 66.2% | [13] 71% | [14] 74.2% | [15] 54% | [16] 44.6% | [17] 29.3% | [18] 80.8% | [19] 65.4%

C[C@@H]1[C@H]2[C@H](C=C3[C@@H]4CC[C@H]5Cc6nc7c(nc6C[C@]5(C)[C@H]4C[C@@H](O)[C@@]32C)C[C@@H]2CC[C@H]3C4=C[C@@H]5O[C@@]6(CC[C@](C)(CO)O6)[C@@H](C)[C@@]5(O)[C@@]4(C)[C@H](O)C[C@@H]3[C@@]2(C)C7)O[C@]12CCC(C)(C)O2
active: [4] -24.5% | [5] 0.313% | [6] -4.69% | [8] -25.3% | [9] -39.3% | [11] -7.07% | [13] -0.32% | [14] -44.4% | [16] -63.4% | [17] 3.28% | [19] 8.26%
inactive: [1] 33.6% | [2] 20.7% | [3] 27.8% | [7] 12.8% | [10] 45.2% | [12] 38.8% | [15] 31.2% | [18] 26.6%

COCCOCCOCCOCCOc1ccc2c(c1)C(=O)c1nc3ncccc3c(=O)n1-2
inactive: [13] 23.8%
active: [1] -40.1% | [2] -49.3% | [3] -88% | [4] -83% | [5] -61.2% | [6] -18.7% | [7] -77.4% | [8] -51.5% | [9] -85.9% | [10] -95.1% | [11] -92% | [12] -96.2% | [14] -72% | [15] -19.2% | [16] -97% | [17] -89.6% | [18] -83.9% | [19] -90.4%

COc1cc(C2=NN(C=O)C(c3cccc(Nc4ccnc5cc(Cl)ccc45)c3)C2)cc(OC)c1OC (stereo not given)
inactive: [1] 77% | [2] 68.9% | [3] 91.1% | [4] 73% | [5] 83.4% | [6] 53.9% | [7] 61.8% | [8] 65.2% | [9] 66.1% | [10] 80.2% | [11] 46.5% | [12] 89.3% | [13] 76.5% | [14] 72.2% | [15] 74.2% | [16] 66.8% | [17] 91.7% | [18] 73.2% | [19] 64.1%

COc1ccc2cc(C3=CC(=O)CCC3)ccc2c1
inactive: [1] 91.8% | [2] 55.5% | [3] 93.6% | [4] 112% | [5] 110% | [6] 83.5% | [7] 82.6% | [8] 90.5% | [9] 99.9% | [10] 103% | [11] 105% | [12] 114% | [13] 99.6% | [14] 99.4% | [15] 103% | [16] 110% | [17] 95.7% | [18] 96.6% | [19] 104%

O=C1CSC(c2ccccc2O)N1c1nnc(Cn2ccnc2)o1 (stereo not given)
inactive: [1] 67.9% | [2] 91.4% | [3] 69.6% | [4] 67.2% | [5] 34.8% | [6] 69.1% | [7] 66.5% | [8] 59.1% | [9] 92.6% | [10] 80.9% | [11] 43.5% | [12] 101% | [13] 61.6% | [14] 74.7% | [15] 55.7% | [16] 20.7% | [17] 55.6% | [18] 78.7% | [19] 59.8%

Cc1ccc2nc3c(n2c1)C(=O)C(=O)c1ccccc1-3
active: [1] -12.4% | [2] -44.1% | [3] -80.7% | [4] -74.9% | [5] -71.1% | [6] -77.2% | [7] -77.3% | [8] -81% | [9] -69.2% | [10] -89.5% | [11] -48.3% | [12] -85.2% | [13] -48.8% | [14] -91.3% | [15] -78.2% | [16] -71.1% | [17] -90.1% | [18] -90.3% | [19] -81.3%

CN(C)c1ccc(-n2nc3ccccc3n2)cc1
inactive: [1] 95.6% | [2] 86.4% | [3] 111% | [4] 78% | [5] 105% | [6] 86.9% | [7] 92.3% | [8] 83.3% | [9] 102% | [10] 101% | [11] 70.1% | [12] 117% | [13] 85.4% | [14] 98.9% | [15] 127% | [16] 82.7% | [17] 86.1% | [18] 101% | [19] 92.2%

COC(=O)[C@H](Cc1cn(C)cn1)NC(=O)[C@H](C)NC(=O)Nc1cc(C(F)(F)F)cc(C(F)(F)F)c1
active: [1] -60.9% [100 µM] | [2] -33.9% [100 µM] | [3] -54.6% [100 µM] | [4] -95.3% [100 µM] | [5] -34.3% [100 µM] | [6] -95.3% [100 µM] | [7] -25% [100 µM] | [8] -80.8% [100 µM] | [9] -92% [100 µM] | [10] -80.3% [100 µM] | [11] -26.6% [100 µM] | [12] -81.3% [100 µM] | [13] -76.4% [100 µM] | [14] -83.1% [100 µM] | [15] -77% [100 µM] | [16] -82.2% [100 µM] | [17] -95.1% [100 µM] | [18] -92.9% [100 µM] | [19] -85.2% [100 µM]
